Assay results taken from PubChem BioAssay.
Some of the results follow. Activity calls are given as the source filed them.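 How the source made its calls: active means inhibition reaching about 45% at 4 µM in either replicate (limit read from the data); inactive means the rest.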

Assay: PMA/ionomycin-induced NF-kB reporter inhibitors, Jurkat retest, confirmation, T-cell NF-kB inhibitor project, cell-based, luminescence, single concentration (AID 435020);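 further: plate controls were PMA/ionomycin stimulated DMSO wells for no effect and unstimulated DMSO wells for full effect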
Details: Jurkat NF-kB luciferase, 16 h, at 4 µM, active compounds read high

Question: For `COc1ccc(CS(=O)/C(Cl)=C(/Cl)C(=O)Nc2ccc(OC)nc2)cc1` (stereo not given), which inhibition is on record?
Answer: 95.7% (active)

Question: Which inhibition does the source give for `COc1ccccc1NC1=NC(c2ccc(Cl)cc2)N=C(N)N1` (stereo not given) here?
Answer: 18.7% (inactive)

Question: For `Cn1c(-c2ccc(F)cc2)cc2onc(-c3ccccc3Cl)c2c1=O`, which inhibition is on record?
Answer: -96.3% (inactive)

Question: With `COc1ccc(-n2ncc3c(N4CCc5ccccc54)ncnc32)cc1` as the molecule, how does the inhibition read?
Answer: -93.4% (inactive)

Question: Which inhibition does the source give for `COc1ccc(-c2csc(-c3cccs3)n2)cc1OC` here?
Answer: -54.3% (inactive)

Question: Which inhibition does the source give for `Cc1cccc(-n2c(C)cc(/C=N\NC(=O)c3cccs3)c2C)c1` here?
Answer: 6.7% (inactive)

Question: For `Cc1ccc(N2CCN(c3ccc([N+](=O)[O-])cn3)CC2)c(C)c1`, which inhibition is on record?
Answer: 15.2% (inactive)

Question: Which inhibition does the source give for `Cc1ccc(O)c(NC(=O)COc2cc(C)ccc2C)c1` here?
Answer: 0.55% (inactive)

Question: With `Oc1cccc(/C=N/Nc2ccc(Cl)nn2)c1O` as the molecule, how does the inhibition read?
Answer: 0.85% (inactive)

Question: With `Cc1ccc(S(=O)(=O)C2(S(=O)(=O)c3ccc(C)cc3)CCCC2)cc1` as the molecule, how does the inhibition read?
Answer: 24.9% (inactive)

Question: With `COc1ccccc1NC(=O)C1=C(C)Nc2nc3ccccc3n2C1c1cccs1` (stereo not given) as the molecule, how does the inhibition read?
Answer: 42.7% (inactive)

Question: Which inhibition does the source give for `CCOc1cc(C(=O)N2CCc3cc(OC)c(OC)cc3C2)ccc1OC(F)F` here?
Answer: 57.9% (active)

Question: For `Cc1ccc2nc(-c3ccc(NC(=O)CN(C)S(=O)(=O)c4ccccc4)cc3)sc2c1`, which inhibition is on record?
Answer: -82.4% (inactive)

Question: For `O=C(/C=C/c1ccc([N+](=O)[O-])o1)NNC(=O)c1ccc(F)cc1`, which inhibition is on record?
Answer: 45.4% (inactive)

Question: Which inhibition does the source give for `COc1ccccc1C1C2=C(COC2=O)Nc2cc3c(cc21)OCO3` (stereo not given) here?
Answer: 23.4% (inactive)

Question: Which inhibition does the source give for `COc1cc(N=Cc2c(O)[nH]c3ccccc23)cc(OC)c1OC` here?
Answer: -14% (inactive)

Question: With `CCCOC(=O)c1[nH]c2c(c1C)C(=O)CC(c1cccs1)C2` (stereo not given) as the molecule, how does the inhibition read?
Answer: 52.4% (active)

Question: For `O=C(Nc1ccc2c(c1)OCCO2)C1CCCN(c2ncccn2)C1` (stereo not given), which inhibition is on record?
Answer: -110% (inactive)

Question: For `COc1ccc(CC(=O)Nc2nc(-c3ccc(F)c(F)c3)cs2)cc1OC`, which inhibition is on record?
Answer: 58.5% (active)

Question: Which inhibition does the source give for `CCOc1ccccc1NC(=O)Cn1nnc(C(=O)NCc2cccs2)c1N` here?
Answer: 51.6% (active)

Question: For `C=CCn1c(SCc2c(C)noc2C)nc2sc3c(c2c1=O)CCC(C)C3` (stereo not given), which inhibition is on record?
Answer: 27.9% (inactive)

Question: For `CSc1nc(N(C)NC(=O)c2cccc(C)c2)c2ccccc2n1`, which inhibition is on record?
Answer: 57.2% (active)

Question: For `COc1ccccc1N1CCN(C(=O)c2cc(=O)c3cc(C)cc(C)c3o2)CC1`, which inhibition is on record?
Answer: 54% (active)

Question: Which inhibition does the source give for `O=C(NC(Nc1nc2ccc([N+](=O)[O-])cc2s1)(C(F)(F)F)C(F)(F)F)c1ccccc1` here?
Answer: 80.7% (active)

Question: For `COc1cc(/C=N/O)ccc1OCc1ccc([N+](=O)[O-])cc1`, which inhibition is on record?
Answer: -119% (inactive)

Question: Which inhibition does the source give for `CCOc1ccc2[nH]c3nc(SCC(=O)NC4CCCC4)nnc3c2c1` here?
Answer: 14.2% (inactive)

Question: For `Cc1cccc(N(C)C(=O)c2cc3c(=O)[nH]c4ccc(C)cc4c3s2)c1`, which inhibition is on record?
Answer: 16.9% (inactive)

Question: With `COc1ccc(C)c(Cn2c(-c3nonc3N)nc3ccccc32)c1` as the molecule, how does the inhibition read?
Answer: 44.8% (inactive)

Question: For `CC(C)c1ccc(NC(=O)NC2CCCCC2)cc1`, which inhibition is on record?
Answer: -175% (inactive)

Question: For `Cc1ccc(-n2ncc3c2CC(C)(C)CC3NC(=O)Cc2c(C)noc2C)cc1` (stereo not given), which inhibition is on record?
Answer: -15.6% (inactive)

Question: For `CCCC(=O)Nc1nc2ccc(NC(=O)c3c(F)c(F)c(OC)c(F)c3F)cc2s1`, which inhibition is on record?
Answer: 40.9% (active)

Question: Which inhibition does the source give for `CC(C)CC(=O)N/C(N)=N/c1nc2ccccc2s1` here?
Answer: -131% (inactive)

Question: For `Cc1nnc(N/N=C/c2ccccn2)[nH]c1=O`, which inhibition is on record?
Answer: 63.8% (active)

Question: With `Cc1ccc(SCCSc2ncccn2)cc1` as the molecule, how does the inhibition read?
Answer: -64.3% (inactive)

Question: Which inhibition does the source give for `COc1cc2c(cc1OC)CN(C(=O)c1cc(=O)c3ccccc3o1)CC2` here?
Answer: 21.4% (inactive)

Question: With `CC(=O)c1ccc(Oc2cc(C)nc(-n3nc(C)cc3C)n2)cc1` as the molecule, how does the inhibition read?
Answer: 58.9% (active)

Question: For `CC[C@]1(O)CC2CN(CCc3c([nH]c4ccccc34)[C@@](C(=O)OC)(c3cc4c(cc3OC)N(C=O)[C@H]3[C@@](O)(C(=O)OC)[C@H](OC(C)=O)[C@]5(CC)C=CCN6CC[C@]43[C@@H]65)C2)C1` (stereo not given in full), which inhibition is on record?
Answer: 62.8% (active)

Question: With `CCOC(=O)c1ccc(NC(=O)Cn2cnc3cc(C)c(C)cc32)cc1` as the molecule, how does the inhibition read?
Answer: 66.2% (active)

Question: Which inhibition does the source give for `CCOc1ccc(NC(=O)c2ccc(NC(=O)COC(=O)c3ccc(NC(=O)CC#N)cc3)cc2)cc1` here?
Answer: -36.5% (inactive)

Question: With `Cc1cc(N)n2nc(-c3ccc(C(C)(C)C)cc3)cc2n1` as the molecule, how does the inhibition read?
Answer: -164% (inactive)
